{"source": "PubChem BioAssay AID1851", "about": "(National Center for Advancing Translational Sciences (NCATS), 2009)", "note": "Values joined by “and” are separate entries in the source; they are usually repeats but may differ in a detail not shown here. Equal values may be shown once. Among all 16,000 compounds or so, about 5,700 (36%) were called active. Roughly 24% stayed inconclusive and do not appear here. Calls come from the whole dose curve; as a rule, active = well fitted curve in the direction sought with a large enough effect; inconclusive = small, poorly fitted or top-dose-only effect, or effect the other way; inactive = no such curve, though single readings can be large or run the other way. The list shows a part of the results. % is set by controls: 0 for no effect and ±100 for the full control effect.", "data": [{"biological_target": "Cytochrome P450 1A2 (Homo sapiens) (UniProt P05177)", "sequence (P05177 whole entry, looked up)": "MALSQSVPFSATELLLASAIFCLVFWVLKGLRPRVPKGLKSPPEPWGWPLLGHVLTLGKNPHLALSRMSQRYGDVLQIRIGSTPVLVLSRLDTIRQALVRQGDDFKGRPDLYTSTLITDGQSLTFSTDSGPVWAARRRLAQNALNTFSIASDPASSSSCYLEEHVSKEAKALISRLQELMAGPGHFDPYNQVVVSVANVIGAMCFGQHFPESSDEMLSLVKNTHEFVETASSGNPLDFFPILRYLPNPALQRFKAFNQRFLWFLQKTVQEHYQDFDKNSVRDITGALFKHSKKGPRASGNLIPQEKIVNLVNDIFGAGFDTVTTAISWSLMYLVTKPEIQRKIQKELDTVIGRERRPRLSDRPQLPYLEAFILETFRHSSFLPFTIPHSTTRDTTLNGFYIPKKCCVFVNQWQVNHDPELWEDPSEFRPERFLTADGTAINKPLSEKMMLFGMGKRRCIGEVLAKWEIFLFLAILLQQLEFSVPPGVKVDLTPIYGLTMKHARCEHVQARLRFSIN", "experiment": "Cytochrome panel assay with activity outcomes", "conditions": "recombinant CYP, pro-luciferin dealkylation, luminescence, p450-cyp1a2; series mostly up to 57.1 µM", "values": [{"smiles": "O=C(CCOc1ccccc1)Nc1ccccc1", "AC50": "8.91 µM (active)"}, {"smiles": "O=C(Nc1ccc2ncccc2c1)Nc1ccc2ncccc2c1", "activity, negative = inhibition": "-28.5% [at 2.29 µM] (inactive)"}, {"smiles": "O=C(O)C1C2CCC(C2)C1C(=O)NCc1ccco1", "note": "(stereo unspecified)", "AC50": "inactive"}, {"smiles": "Cc1ccc(S(=O)(=O)O[C@H]2C[C@@H](C(C)(C)C)CC[C@@H]2c2ccccc2)cc1", "activity, negative = inhibition": "-22.8% [at 2.29 µM] (inactive)"}, {"smiles": "Cc1noc(C)c1-c1ccc2ncnc(N3CCN(C)CC3)c2c1", "AC50": "12.6 µM (active)"}, {"smiles": "CCCCN1C(=O)NC(NC(=O)c2ccco2)(C(F)(F)F)C1=O", "note": "(stereo unspecified)", "AC50": "inactive"}, {"smiles": "CC(C)c1ccccc1-n1c(SCC(=O)N2CCN(c3ccccc3)CC2)nnc1-c1cccnc1", "AC50": "inactive"}, {"smiles": "Cn1ccnc1SCC(=O)Nc1sccc1C#N", "AC50": "3.16 µM (active)"}, {"smiles": "O=C(NCC1COc2ccccc2O1)C1C2C=CC3(CN(Cc4cccs4)C(=O)C13)O2", "note": "(stereo unspecified)", "AC50": "inactive"}, {"smiles": "CCCOc1ccc(Cn2c(C)nc([N+](=O)[O-])c2SCC(O)COC)cc1[N+](=O)[O-]", "note": "(stereo unspecified)", "AC50": "inactive"}, {"smiles": "CC1(C)[C@@H]2CC[C@@](C)(C2)[C@H]1OC(=O)c1ccccc1C(=O)O", "activity, negative = inhibition": "2.82% [at 11.4 µM] (inactive)"}, {"smiles": "CCNc1ncc2nc(CCc3ccccc3)c(=O)n(-c3ccccc3)c2n1", "AC50": "1.26 µM (active)"}, {"smiles": "O=C(NCc1n[nH]c(=S)n1-c1ccccc1)c1ccc(S(=O)(=O)N2CCOCC2)cc1", "AC50": "inactive"}, {"smiles": "CN(C)Cc1ccccc1-c1ccc2ncnc(NC3CCNCC3)c2c1", "AC50": "inactive"}, {"smiles": "c1csc(CNc2nc(-c3ccoc3)nc3ccccc23)c1", "AC50": "0.316 µM (active)"}, {"smiles": "Cc1nnc(NS(=O)(=O)c2ccc(N)cc2)s1", "AC50": "inactive"}, {"smiles": "O=c1cnc2cnc(N3CCOCC3)nc2n1CCc1ccccc1", "AC50": "3.16 µM (active)"}, {"smiles": "Oc1ccccc1-c1nnc(-c2ccc(C(F)(F)F)cc2)o1", "AC50": "5.01 µM (active)"}, {"smiles": "O=C(Oc1ccccc1)N1CCC2(CCCN(c3ncccn3)C2)CC1", "AC50": "10 µM (active)"}, {"smiles": "CCNc1ncc2nc(-c3cccs3)c(=O)n(CCc3ccccc3)c2n1", "AC50": "10 µM (active)"}, {"smiles": "O=C(c1cccc(F)c1)N1CCC2(CC1)CCN(c1ccc(-c3ccccc3)cc1)CC2", "AC50": "inactive"}, {"smiles": "C=CCSc1nc(C)cc(/C=C\\c2ccccc2)c1C#N", "AC50": "2.51 µM (active)"}, {"smiles": "O=C(Nc1ccccc1)N1CCC2(CC1)CCN(C(=O)c1csnn1)CC2", "AC50": "inactive"}, {"smiles": "O=C(Nc1ccc(Cl)cc1)c1cnc(-c2ccccc2)nc1-c1ccccc1", "AC50": "0.708 µM (active)"}, {"smiles": "NC(Cc1ccccc1)=NCC(=O)O", "activity, negative = inhibition": "-5.52% [at 11.4 µM] (inactive)"}, {"smiles": "Cc1ccc(-n2nnnc2-c2cnc3ccc(Cl)cc3c2-c2ccccc2)cc1", "AC50": "inactive"}, {"smiles": "CS(=O)(=O)Nc1cccc(-c2ccc3ncnc(NCc4cccnc4)c3c2)c1", "AC50": "0.316 µM (active)"}, {"smiles": "O=C(c1ccc(Oc2ccc(C(F)(F)F)cn2)cc1)N1CCN(c2ccccc2)CC1", "AC50": "inactive"}, {"smiles": "Cc1ccc(NC(=O)CN2CCC(NC(=O)Cc3ccccc3)CC2)cc1C", "AC50": "inactive"}, {"smiles": "O=[N+]([O-])c1nccn1C[C@H](O)CN1CCCCC1", "activity, negative = inhibition": "4.83% [at 11.4 µM] (inactive)"}, {"smiles": "Nc1[nH]nc2nc3ccccc3nc12", "AC50": "0.316 µM (active)"}, {"smiles": "CCc1cc2c(nc1CC)CCN(CC/C(C)=N/O[C@@H](C)c1cn([C@@H]3COC[C@@H]3O)nn1)C2", "activity, negative = inhibition": "-1.13% [at 11.4 µM] (inactive)"}, {"smiles": "Nc1c2c(nc3ccccc13)CCCC2", "AC50": "3.16 µM (active) and 794 nM (active) and 501 nM (active)"}, {"smiles": "Cc1ccc2c(c1)N(CC(=O)NCc1cccs1)C(=O)C(C)O2", "note": "(stereo unspecified)", "AC50": "5.01 µM (active)"}, {"smiles": "O=C(NCc1ccccc1)c1ccc2c(c1)C(=O)N(CC1CCCO1)C2=O", "note": "(stereo unspecified)", "AC50": "inactive"}, {"smiles": "COc1ccc2nc(NC(C)=O)sc2c1", "AC50": "3.55 µM (active)"}, {"smiles": "OCC1CCCN(Cc2ccc(-c3ccccc3)cc2)C1", "note": "(stereo unspecified)", "AC50": "inactive"}, {"smiles": "CC(C)=CCC1=C(OCC(=O)O)C(=O)c2ccccc2C1=O", "AC50": "0.501 µM (active)"}, {"smiles": "CCOc1ccc(C(=O)CN2CCN(S(=O)(=O)c3ccc(F)cc3)CC2)cc1", "AC50": "20 µM (active)"}, {"smiles": "CC(C)NC(=O)CC(=O)N/N=C/c1ccc(Br)cc1", "AC50": "1.41 µM (active)"}, {"smiles": "Nc1nc(N)c2[nH]c(CNc3ccc(C(=O)O)cc3)nc2n1", "activity, negative = inhibition": "-9.57% [at 11.4 µM] (inactive)"}, {"smiles": "C=CCN(CC=C)C(=S)NC(=O)c1ccc(OC)c(Br)c1", "AC50": "0.562 µM (active)"}, {"smiles": "COCCn1c(=O)c(-c2ccccc2)nc2cnc(OC)nc21", "AC50": "1 µM (active)"}, {"smiles": "Cc1ccc(C(=O)c2c[nH]c(C(=O)NCCCN3CCOCC3)c2)cc1", "AC50": "inactive"}, {"smiles": "N[C@@H](Cc1ncccn1)C(=O)O", "activity, negative = inhibition": "-7.74% [at 11.4 µM] (inactive)"}, {"smiles": "Cn1c(SCC(=O)N/N=C/C=C\\c2ccco2)nc2ccccc21", "AC50": "2 µM (active)"}, {"smiles": "C(/C=C\\c1ccccc1)=Nc1ccc2c(c1)Cc1ccccc1-2", "AC50": "0.398 µM (active)"}, {"smiles": "CCCCn1nnnc1SCC(=O)N1CCCC1", "AC50": "inactive"}, {"smiles": "COc1ccc(CC(=O)N2CCN(c3ccc(C4=NNC(=O)CC4C)cc3)CC2)cc1", "note": "(stereo unspecified)", "AC50": "inactive"}, {"smiles": "CCCCCC1=C2CNC(CCC)(C(=O)OC)C=C2C(C)C1=O", "note": "(stereo unspecified)", "AC50": "31.6 µM (active)"}, {"smiles": "O=C(c1ccco1)N1CCC[C@@]2(CCN(c3ccncc3)C2)C1", "AC50": "12.6 µM (active)"}, {"smiles": "Cc1ccccc1-c1nc(N(C)Cc2ccco2)c2ccccc2n1", "AC50": "1.58 µM (active)"}, {"smiles": "COc1ccc(NC(=O)CSc2nc(-c3ccc(C)cc3)cc(C(F)(F)F)c2C#N)cc1", "AC50": "inactive"}, {"smiles": "CCC(=O)Nc1cccc(NC(=O)c2cccc([N+](=O)[O-])c2)c1", "AC50": "7.08 µM (active)"}, {"smiles": "Cc1ccc(C(C(=O)NC2CCCCC2)N(CC2CCCO2)C(=O)CNC(=O)c2cccs2)cc1", "note": "(stereo unspecified)", "AC50": "inactive"}, {"smiles": "O=C(c1ccco1)N1CCC2(CC1)CCN(c1cccc(-c3ccccc3)c1)CC2", "AC50": "15.8 µM (active)"}, {"smiles": "COC(=O)C1CSC(C(=O)OC)N1C(=O)Nc1c(C)cccc1C", "note": "(stereo unspecified)", "AC50": "inactive"}, {"smiles": "CC(=O)Nc1c2c3c(cccc3n(C)c1=O)C(=O)c1ccccc1-2", "AC50": "2.51 µM (active)"}, {"smiles": "Cc1nc2cncnc2n(Cc2ccc(F)cc2)c1=O", "AC50": "10 µM (active)"}, {"smiles": "CC(C)CN(CC(C)C)S(=O)(=O)N1CCC(C(=O)NCc2ccc(F)cc2)CC1", "AC50": "inactive"}, {"smiles": "Cc1noc(NS(=O)(=O)c2ccc(N/C=C/C(=O)c3ccc4c(c3)OCO4)cc2)c1C", "AC50": "12.6 µM (active)"}, {"smiles": "CC(C)NC(=O)N1CC[C@@]2(CCCN(C(=O)c3cccc(F)c3)C2)C1", "AC50": "inactive"}, {"smiles": "O=C(Nc1ccccc1)N1CCCC2(CCN(C(=O)c3ccco3)CC2)C1", "AC50": "20 µM (active)"}, {"smiles": "COc1ccccc1-c1cncnc1NCCNC(C)=O", "AC50": "inactive"}, {"smiles": "CCn1c(CCCc2nc3c([nH]2)c(=O)n(C)c(=O)n3C)nc2c1c(=O)n(C)c(=O)n2C", "activity, negative = inhibition": "-16.7% [at 2.29 µM] (inactive)"}, {"smiles": "Cc1cnc(CNc2ncncc2-c2ccccc2C)cn1", "AC50": "25.1 µM (active)"}, {"smiles": "C/C(CCC(=O)OC[C@@H]1O[C@H](C#Cc2ccccc2)C=C[C@@H]1Oc1ccc(C)cc1)=N/OC[C@@H](C)[C@H](OCc1ccccc1)C(C)C", "activity, negative = inhibition": "-1.97% [at 11.4 µM] (inactive)"}, {"smiles": "O=C(NCc1cccc(C(F)(F)F)c1)c1cc(Cl)cc(Cl)c1", "AC50": "12.6 µM (active)"}, {"smiles": "CCn1c(C)c(/C=N/Nc2nc3ccccc3s2)c2ccccc21", "AC50": "2.51 µM (active)"}, {"smiles": "CCOC(=O)C(C)CC(C)C(=O)N1CCOCCN(C(=O)C(C)CC(C)C(=O)OCC)CCOCC1", "note": "(stereo unspecified)", "AC50": "inactive"}, {"smiles": "CC(=O)C[C@H](c1ccc([N+](=O)[O-])cc1)c1c(O)c2ccccc2oc1=O", "AC50": "inactive"}, {"smiles": "CC(=O)Nc1cccc(C(=O)OCc2ccc(C(=O)Oc3ccc(Cl)cc3)cc2)c1", "AC50": "inactive"}, {"smiles": "FC(F)(F)c1cc(Sc2ccccc2)nc(-c2ccccn2)n1", "AC50": "0.891 µM (active)"}, {"smiles": "CCS(=O)(=O)c1ccc2oc(Nc3cc(C)cc(C)c3)nc2c1", "AC50": "5.01 µM (active)"}, {"smiles": "NC/C=C\\C(=O)O", "AC50": "inactive"}, {"smiles": "Cn1c(=O)c2[nH]c(CCC(=O)O)nc2n(C)c1=O", "activity, negative = inhibition": "-3.23% [at 11.4 µM] (inactive)"}, {"smiles": "COc1cccc([C@H](O)Cn2cc(-c3cccc(CON=C(C)C)c3)nn2)c1", "activity, negative = inhibition": "-3.64% [at 11.4 µM] (inactive)"}, {"smiles": "CCN(CC)C(=O)N1CCN(C)CC1", "AC50": "inactive"}, {"smiles": "COc1ccc(/C=N/Nc2snc(SC)c2C#N)cc1OC", "AC50": "0.708 µM (active)"}, {"smiles": "CN1CCN(c2nc3cc(C(F)(F)F)ccc3n3cccc23)CC1", "AC50": "200 nM (active) and 39.8 nM (active)"}, {"smiles": "CCCCOc1cc(C(=O)NCCN(CC)CC)c2ccccc2n1", "AC50": "5.01 µM (active)"}, {"smiles": "COCCNC(=O)CSc1ncnc2sccc12", "AC50": "inactive"}, {"smiles": "O=c1c(-c2nc3ccccc3s2)cccn1Cc1ccccc1", "AC50": "1.78 µM (active)"}, {"smiles": "Cc1c(CCO)c(=O)n(-c2ccccc2)n1S(=O)(=O)c1c(Cl)cc(Cl)cc1Cl", "AC50": "12.6 µM (active)"}, {"smiles": "O=C(O)CCNc1ccccc1C(=O)O", "activity, negative = inhibition": "-11.9% [at 11.4 µM] (inactive)"}, {"smiles": "Cc1cc(C)c(S(=O)(=O)N2CCN(c3ccc([N+](=O)[O-])c(NCc4ccco4)c3)CC2)c(C)c1", "AC50": "inactive"}, {"smiles": "CCn1cc(C(=O)O)c(=O)c2cc(F)c(N3CCN[C@@H](C)C3)c(F)c21", "AC50": "inactive"}, {"smiles": "c1ccc(-c2noc(-c3ccc4ccccc4c3)n2)cc1", "AC50": "3.16 µM (active)"}, {"smiles": "Oc1ccc(Cn2c(-c3ccc(O)cc3)nc3ccccc32)cc1", "activity, negative = inhibition": "-5.47% [at 11.4 µM] (inactive)"}, {"smiles": "C=CC[C@@H](C(=O)O)c1ccccc1", "activity, negative = inhibition": "0.428% [at 11.4 µM] (inactive)"}, {"smiles": "COc1ccc(CNc2ccnc(-c3ccccc3C(F)(F)F)n2)c(OC)c1", "AC50": "15.8 µM (active)"}, {"smiles": "COc1ccc(-n2c(=O)c(C)nc3cnc(N(C)C)nc32)cc1", "AC50": "6.31 µM (active)"}, {"smiles": "CCOC(=O)COc1c(OC)cc(Cl)cc1C1Nc2ccccc2C(=O)N1c1ccc(F)cc1", "note": "(stereo unspecified)", "AC50": "inactive"}, {"smiles": "CCn1c(C)[n+](CCCS(=O)(=O)[O-])c2cc(Cl)c(Cl)cc21", "AC50": "inactive"}, {"smiles": "Cc1[nH]nc2nc(SCC(=O)NCC3CCCO3)n(-c3ccc(Br)cc3)c(=N)c12", "note": "(stereo unspecified)", "AC50": "10 µM (active)"}, {"smiles": "c1ccc(Oc2cc(-c3ccccc3)ncn2)cc1", "AC50": "2.82 µM (active)"}]}]}
